Results from PubChem BioAssay AID1159580 (chemical genetic matrix, 2015).
Values joined by “and” are separate entries in the source; they are usually repeats but may differ in a detail not shown here. Identical values can stand only once. Screen size: about 5,500 compounds; about 2,000 (36%) were called active. Roughly 18% stayed inconclusive and do not appear here. No stated cut-off is given here; in the data, active means normalized growth mostly below about 0.91 (no sharp cut-off); inconclusive means no clear call, values can overlap the other calls; inactive means mostly above about 0.92. Some of the results follow.

Test: chemical genetic growth profiling, strain panel (AID 1159580);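 further: tested at 20 µM; growth read once vehicle control cultures reached saturation at 30 °C; 1 = growth at the plate median or of vehicle wells; lower values mean less growth of the strain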
Details: growth OD

Measured: normalized growth

O=C(C1CCCCC1)N1CC(=O)N2CCc3ccccc3C2C1 (centres undefined)
inactive: S. cerevisiae deletion strains, locus YJR075W, strain HOC1, active compounds read low 1 | S. cerevisiae deletion strains, locus YKL009W, strain mrt4, active compounds read low 1.02 | S. cerevisiae deletion strains, locus YKL068W, active compounds read low 1 | S. cerevisiae deletion strains, locus YKL085W, strain MDH1 (second series), active compounds read low 1.01 | S. cerevisiae deletion strains, locus YKL085W, strain MDH1, active compounds read low 1.01 | S. cerevisiae deletion strains, locus YKL160W, strain elf1, active compounds read low 1.01 | S. cerevisiae deletion strains, locus YKL190W, strain CNB1, active compounds read low 1 | S. cerevisiae deletion strains, locus YKR001C, strain vps1, active compounds read low 1.01 | S. cerevisiae deletion strains, locus YKR026C, strain gcn3, active compounds read low 1.01 | S. cerevisiae deletion strains, locus YKR091W, strain srl3, active compounds read low 1.01 | S. cerevisiae deletion strains, locus YLL001W, strain dnm1, active compounds read low 1.06 | S. cerevisiae deletion strains, locus YLL026W, active compounds read low 1.01 | S. cerevisiae deletion strains, locus YLL041C, strain sdh2, active compounds read low 0.995 | S. cerevisiae deletion strains, locus YLR027C, strain aat2, active compounds read low 0.984 | S. cerevisiae deletion strains, locus YLR039C, strain RIC1, active compounds read low 1.01 | S. cerevisiae deletion strains, locus YLR058C, strain SHM2, active compounds read low 1 | S. cerevisiae deletion strains, locus YLR102C, strain apc9, active compounds read low 1.01 | S. cerevisiae deletion strains, locus YLR113W, strain HOG1, active compounds read low 1.01 | S. cerevisiae deletion strains, locus YLR221C, strain rsa3, active compounds read low 1.03 | S. cerevisiae deletion strains, locus YLR258W, strain gsy2, active compounds read low 1.03 | S. cerevisiae deletion strains, locus YLR262C, strain YPT6 (second series), active compounds read low 1.04 | S. cerevisiae deletion strains, locus YLR262C, strain YPT6, active compounds read low 1.02 | S. cerevisiae deletion strains, locus YLR268W, strain sec22, active compounds read low 1.03 | S. cerevisiae deletion strains, locus YLR320W, strain mms22, active compounds read low 1.02 | S. cerevisiae deletion strains, locus YLR330W, strain CHS5, active compounds read low 1.01 | S. cerevisiae deletion strains, locus YLR342W, strain FKS1 (second series), active compounds read low 1.01 | S. cerevisiae deletion strains, locus YLR342W, strain FKS1, active compounds read low 1.01 | S. cerevisiae deletion strains, locus YLR357W, strain rsc2, active compounds read low 0.998 | S. cerevisiae deletion strains, locus YLR370C, strain arc18, active compounds read low 1.02 | S. cerevisiae deletion strains, locus YLR371W, strain rom2, active compounds read low 1.01 | S. cerevisiae deletion strains, locus YLR384C, strain iki3, active compounds read low 1.01 | S. cerevisiae deletion strains, locus YLR418C, strain cdc73, active compounds read low 1.01 | S. cerevisiae deletion strains, locus YML016C, strain PPZ1, active compounds read low 0.999 | S. cerevisiae deletion strains, locus YML032C, strain rad52, active compounds read low 1.01 | S. cerevisiae deletion strains, locus YML120C, strain ndi1, active compounds read low 1.04 | S. cerevisiae deletion strains, locus YML124C, strain tub3, active compounds read low 1 | S. cerevisiae deletion strains, locus YMR058W, strain fet3, active compounds read low 1 | S. cerevisiae deletion strains, locus YMR078C, strain ctf18, active compounds read low 0.997 | S. cerevisiae deletion strains, locus YMR125W, strain sto1, active compounds read low 1.02 | S. cerevisiae deletion strains, locus YMR129W, active compounds read low 1.01 | S. cerevisiae deletion strains, locus YMR205C, strain PFK2, active compounds read low 1.02 | S. cerevisiae deletion strains, locus YMR223W, strain ubp8, active compounds read low 0.987 | S. cerevisiae deletion strains, locus YMR231W, strain pep5, active compounds read low 1 | S. cerevisiae deletion strains, locus YMR263W, strain SAP30, active compounds read low 1 | S. cerevisiae deletion strains, locus YMR307W, strain GAS1, active compounds read low 1 and 0.995 | S. cerevisiae deletion strains, locus YNL067W, strain RPL9B, active compounds read low 1 | S. cerevisiae deletion strains, locus YNL071W, strain lat1, active compounds read low 0.996 | S. cerevisiae deletion strains, locus YNL153C, strain GIM3, active compounds read low 1.03 | S. cerevisiae deletion strains, locus YNL175C, strain NOP13, active compounds read low 1.01 | S. cerevisiae deletion strains, locus YNL183C, strain NPR1, active compounds read low 0.96 | S. cerevisiae deletion strains, locus YNL197C, strain WHI3, active compounds read low 1.01 | S. cerevisiae deletion strains, locus YNL209W, strain ssb2, active compounds read low 1 | S. cerevisiae deletion strains, locus YNL224C, strain SQS1, active compounds read low 1.02 | S. cerevisiae deletion strains, locus YNL233W, strain BNI4, active compounds read low 0.995 | S. cerevisiae deletion strains, locus YNL248C, strain rpa49, active compounds read low 0.893 | S. cerevisiae deletion strains, locus YNL250W, strain rad50, active compounds read low 1.01 | S. cerevisiae deletion strains, locus YNL271C, strain bni1, active compounds read low 1 | S. cerevisiae deletion strains, locus YNL298W, strain CLA4, active compounds read low 1.01 | S. cerevisiae deletion strains, locus YNL307C, strain MCK1, active compounds read low 1.02 | S. cerevisiae deletion strains, locus YNL322C, strain KRE1 (second series), active compounds read low 1.02 | S. cerevisiae deletion strains, locus YNL322C, strain KRE1, active compounds read low 1 and 1.01 | S. cerevisiae deletion strains, locus YNR049C, strain mso1, active compounds read low 1 | S. cerevisiae deletion strains, locus YNR052C, strain pop2, active compounds read low 1.01 | S. cerevisiae deletion strains, locus YOL006C, strain TOP1, active compounds read low 0.912 | S. cerevisiae deletion strains, locus YOL012C, strain htz1 0.872 | S. cerevisiae deletion strains, locus YOL147C, strain pex11, active compounds read low 1.01 | S. cerevisiae deletion strains, locus YOR001W, strain rrp6, active compounds read low 0.971 | S. cerevisiae deletion strains, locus YOR061W, strain CKA2, active compounds read low 1 | S. cerevisiae deletion strains, locus YOR069W, strain VPS5, active compounds read low 1 | S. cerevisiae deletion strains, locus YOR070C, strain gyp1, active compounds read low 1 | S. cerevisiae deletion strains, locus YOR080W, strain dia2, active compounds read low 1.01 | S. cerevisiae deletion strains, locus YOR083W, strain WHI5 (second series), active compounds read low 1.01 | S. cerevisiae deletion strains, locus YOR083W, strain WHI5, active compounds read low 1.03 | S. cerevisiae deletion strains, locus YOR106W, strain vam3, active compounds read low 1.01 | S. cerevisiae deletion strains, locus YOR136W, strain idh2, active compounds read low 1.01 | S. cerevisiae deletion strains, locus YOR144C, strain elg1, active compounds read low 1.01 | S. cerevisiae deletion strains, locus YOR184W, strain ser1, active compounds read low 1 | S. cerevisiae deletion strains, locus YOR231W, strain MKK1, active compounds read low 1 | S. cerevisiae deletion strains, locus YOR265W, strain rbl2, active compounds read low 1 | S. cerevisiae deletion strains, locus YOR270C, strain vph1, active compounds read low 0.955 | S. cerevisiae deletion strains, locus YOR290C, strain snf2, active compounds read low 1.02 | S. cerevisiae deletion strains, locus YOR316C, strain cot1, active compounds read low 1 | S. cerevisiae deletion strains, locus YPL051W, strain arl3, active compounds read low 0.988 | S. cerevisiae deletion strains, locus YPL078C, strain atp4, active compounds read low 0.974 | S. cerevisiae deletion strains, locus YPL106C, strain sse1, active compounds read low 1.04 | S. cerevisiae deletion strains, locus YPL240C, strain hsp82, active compounds read low 0.998 | S. cerevisiae deletion strains, locus YPL241C, strain CIN2, active compounds read low 1 | S. cerevisiae deletion strains, locus YPL256C, strain CLN2, active compounds read low 0.965 | S. cerevisiae deletion strains, locus YPR119W, strain clb2, active compounds read low 1 | S. cerevisiae deletion strains, locus YPR141C, strain kar3, active compounds read low 1.01 | S. cerevisiae deletion strains, locus YPR163C, strain tif3, active compounds read low 1.02 | S. cerevisiae deletion strains, locus YPR167C, strain met16, active compounds read low 1.02 | S. cerevisiae deletion strains, strain wtn01, active compounds read low 1.02 | S. cerevisiae strains, strain wild type, active compounds read low 0.999
